HCMV antiviral: qHTS Assay for inhibitors of the human cytomegalovirus (HCMV); actives 4.5% (n = 410,000); HFF cells, HCMV-luciferase reporter, 72 h; stronger effect = lower value; activity change, negative = inhibition, % at 57.5 µM; in the data active = activity change below about -60%; inconclusive = no clear call, values can overlap the other calls; inactive = above about -39%
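Human foreskin fibroblasts infected with luciferase-reporter HCMV at MOI 1 PFU/cell, compounds at two doses. Luciferase measured 72 h post infection; normalized to buffer-only basal and Salinomycin (10uM) controls.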
HCV inh: qHTS Assay for Inhibitors of Hepatitis C Virus (HCV); Huh7.5.1 HCVcc-Cre infection, luciferase reporter, 44 h; Potency, µM (highest dose often 41.8 µM), usual class: inhibitors; actives 3.4% (n = 340,000); AID 651820, 2012; active = well fitted inhibition curve with a large enough effect; inconclusive = small, poorly fitted or top-dose-only effect, or another doubt; inactive = no such curve, though single readings can be large or run the other way
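Infectious HCV cell culture screen: compound-treated cells (1,000/well, pre-plated 4 h) are infected with HCVcc-Cre at roughly 0.5 moi and grown 44 h. Infection is quantified by luciferase signal after 15 min substrate incubation at room temperature.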
FMDV antiviral: High Throughput Screening for Foot and Mouth Disease Virus Antivirals. FMDV antiviral cell-based qHTS. Potency, µM (doses to about 57.9 µM), most hits filed as inhibitors. actives 1.2% (n = 410,000). AID 1159524, 2015; calls by dose curve; tested in HEK293T cells; note: read-out not given here; nearly all actives have a fitted effect of over 45% in size
MARV entry inh: qHTS for inhibitors of binding or entry into cells for Marburg Virus; Potency, µM (doses to about 37.8 µM), most hits filed as inhibitors; Marburg virus pseudotyped entry inhibition, cell reporter; actives 1.8% (n = 300,000); calls by dose curve; tested in HEK293 cells
Lassa entry inh: qHTS for Inhibitors of binding or entry into cells for Lassa Virus; Lassa virus pseudotype entry inhibition, cell reporter; Potency, µM (titrated, usually from 37.9 µM), most hits filed as inhibitors; actives 1.2% (n = 300,000); AID 540256, 2011; calls by dose curve; tested in HEK293 cells; note: nearly all actives have a fitted effect of over 50% in size
Large screens that a line does not name were inactive. Rows were chosen to be rich in hits. Some 7.9% of all compounds tested hit in one or more screens of this group.

COc1ccc(S(=O)(=O)N2CCN=C2SCc2cccc(C)c2)cc1	HCMV antiviral -75, FMDV antiviral inconclusive, MARV entry inh inconclusive, Lassa entry inh inconclusive
Cc1ccc2nc(/C(C#N)=C\c3ccc(N4CCCCC4)c([N+](=O)[O-])c3)[nH]c2c1	HCMV antiviral -62, HCV inh 7.1µM, MARV entry inh inconclusive, Lassa entry inh inconclusive (no result: FMDV antiviral)
COc1ccccc1CNC(=O)COC(=O)c1cccc(S(=O)(=O)N2CCOCC2)c1	HCV inh 11.2µM
CCOC(=O)c1ccc(-c2c(-c3ccccc3OC)sc3ccc(OC)cc23)cc1F	none (no result: MARV entry inh, Lassa entry inh)
CCOC(=O)c1c(C)nc2sc3c(=O)n(-c4ccc(C(C)=O)cc4)nnc3c2c1-c1ccc(OC)cc1	HCV inh 8.9µM, MARV entry inh inconclusive, Lassa entry inh inconclusive
COc1ccccc1CNC(=O)C1CCN(C(=O)c2sccc2-n2cccc2)CC1	HCV inh inconclusive (no result: Lassa entry inh)
COC(=O)C1=C(C)OC(N)=C(C#N)C1c1ccc(OC)c(OC)c1OC (configuration not stated)	Lassa entry inh inconclusive
CCCCCCCCCCCC(=O)NC(C(=O)OCC)C(O)c1cccc([N+](=O)[O-])c1 (configuration not stated)	FMDV antiviral inconclusive, MARV entry inh 11µM, Lassa entry inh inconclusive
CCc1cc(=O)oc2cc3occ(-c4ccc(OC)c(F)c4)c3cc12	HCMV antiviral -68, HCV inh inconclusive, FMDV antiviral inconclusive, MARV entry inh inconclusive, Lassa entry inh 5µM
O=C(Cn1cccn1)N1CCOc2c(cc(-c3ncc(C(F)(F)F)cc3Cl)cc2OCC2CCCO2)C1 (configuration not stated)	none (no result: HCMV antiviral, HCV inh, MARV entry inh, Lassa entry inh)
CCOC(=O)CSC1=NC(=O)/C(=C\c2ccc(OC(C)=O)cc2)S1	HCV inh inconclusive, MARV entry inh 8.2µM, Lassa entry inh inconclusive
C[C@@H](NC(=O)/C(C#N)=C/c1ccc(O)c(O)c1)c1ccccc1	HCMV antiviral -98, HCV inh inconclusive, MARV entry inh inconclusive
CCN(Cc1ccc(O)cc1)CC1CCCN(CCc2cccc(F)c2)C1 (configuration not stated)	HCV inh 8.9µM (no result: MARV entry inh, Lassa entry inh)
Cc1c(N2C(=O)S[C@H](CC(=O)O)C2=O)c(=O)n(-c2ccccc2)n1C	none (no result: HCMV antiviral, HCV inh, FMDV antiviral, Lassa entry inh)
COc1ccc(Cl)cc1NS(=O)(=O)c1cccc(C(=O)NCCCN2CCOCC2)c1	none (no result: HCV inh, MARV entry inh, Lassa entry inh)
COC(=O)CSCc1nc(-c2ccc(C(=O)OC)cc2)oc1C	HCMV antiviral -63, Lassa entry inh 7.1µM (no result: HCV inh, MARV entry inh)
O=C(Nc1cccc(Cl)c1)N1CCN2C(=O)c3ccccc3C12c1ccccc1 (configuration not stated)	HCV inh inconclusive, FMDV antiviral inconclusive, MARV entry inh inconclusive
CCOC(=O)c1sc(NC(=O)CSc2n[nH]c(-c3ccccc3)n2)c(C#N)c1C	MARV entry inh inconclusive
Cc1ccc(S(=O)(=O)NCc2ccccc2)cc1C(=O)NCC(=O)Nc1c(C)cccc1C	HCMV antiviral inconclusive (no result: HCV inh, MARV entry inh, Lassa entry inh)
CC(C)Cc1cc(C(=O)N2N=C(C(F)F)CC2(O)C(F)F)c2ccccc2n1 (configuration not stated)	HCV inh inconclusive
COc1cccc(-c2nn(C)c3sc(C(=O)NCc4ccc(OC)cc4OC)cc23)c1	Lassa entry inh inconclusive (no result: HCV inh)
O=C(CN1Cc2ccccc2OC(c2ccsc2)C1)N1CCN(Cc2ccc3c(c2)OCO3)CC1 (configuration not stated)	none (no result: HCMV antiviral, HCV inh, MARV entry inh, Lassa entry inh)
CCc1ccc(C(=O)NN(C(=O)c2ccc(CC)cc2)C(C)(C)C)cc1	MARV entry inh inconclusive, Lassa entry inh inconclusive
Cc1ccc(-n2ncc3c(SCc4ccccc4)ncnc32)cc1	HCMV antiviral -62.9, MARV entry inh inconclusive
CSc1ccc(-c2nc(CSCC(=O)N3CCOCC3)c(C)o2)cc1	HCMV antiviral -74, HCV inh inconclusive, FMDV antiviral inconclusive
CCC(C)(C)c1ccc(Oc2ccc(N)cc2)cc1	HCMV antiviral -91, HCV inh 4.5µM, FMDV antiviral 1.1µM, MARV entry inh 4µM, Lassa entry inh inconclusive
Cc1nc2sc(C(N)=O)c(N)c2c(-c2ccc(Br)cc2)c1C(=O)Nc1ccc(Cl)cc1	HCMV antiviral -78, FMDV antiviral inconclusive, MARV entry inh inconclusive, Lassa entry inh inconclusive (no result: HCV inh)
CC(=O)c1ccc(NC(=S)N2CCN(S(=O)(=O)c3ccc(F)cc3)CC2)cc1	none
O=C(N=c1ccn(-c2nc3ccccc3nc2NS(=O)(=O)c2ccccc2)cc1)c1cccs1	MARV entry inh inconclusive
COc1ccc(-c2nc(C#N)c(N3CCCCCC3)o2)cc1OC	HCMV antiviral inconclusive, HCV inh 10µM, Lassa entry inh inconclusive (no result: FMDV antiviral)
COc1ccc(CCNC(=O)c2cccc(S(=O)(=O)N3CCc4ccccc4C3)c2)cc1	HCV inh 14.1µM, FMDV antiviral inconclusive (no result: MARV entry inh, Lassa entry inh)
COc1ccc(C(=O)COC(=O)CN2C(=O)c3ccccc3C2=O)c(OC)c1	none
N#Cc1cccc(NC(=O)c2cc(C3CCCCN3C(=O)c3cccs3)on2)c1 (configuration not stated)	FMDV antiviral inconclusive (no result: HCV inh, MARV entry inh, Lassa entry inh)
Cc1ccc(N(CC(=O)NCCc2ccccc2)S(=O)(=O)c2c(C)noc2C)cc1	MARV entry inh inconclusive, Lassa entry inh inconclusive (no result: FMDV antiviral)
CCN(Cc1cccc(OC)c1)CC1CCCN(CCc2cccc(OC)c2)C1 (configuration not stated)	HCV inh inconclusive, FMDV antiviral inconclusive (no result: MARV entry inh, Lassa entry inh)
COc1ccc(CNC(=O)COC(=O)CCn2c(C)csc2=O)cc1OC	none
COc1ccc(OC)c(-c2cc(C(=O)Nc3cc(C)n(Cc4ccc(Cl)cc4)n3)no2)c1	HCV inh 11µM, FMDV antiviral 22µM, MARV entry inh inconclusive
Cc1ccc(Nc2nnc(SC3CCOC3=O)s2)cc1 (configuration not stated)	HCV inh inconclusive, MARV entry inh inconclusive, Lassa entry inh inconclusive
Cc1ccc(NC2=C(c3ccc(C(F)(F)F)cc3)C(=O)c3ccccc32)cc1C	MARV entry inh inconclusive (no result: HCV inh)
CCN1CCc2nc3sc(C(=O)N4CCc5ccccc5C4)c(N)c3cc2C1	HCV inh inconclusive, MARV entry inh inconclusive
O=C1CN(CC(=O)NC2CCCc3ccccc32)CCN1 (configuration not stated)	none (no result: MARV entry inh, Lassa entry inh)
O=C(COC(=O)/C=C/c1cccc(Br)c1)NC1CCCC1	HCMV antiviral -100
CC(=O)c1[nH]c(C)c(C(=O)NCc2ccc(Cl)cc2)c1C	HCMV antiviral -93.6, FMDV antiviral inconclusive (no result: HCV inh, MARV entry inh)
COc1cc(OC)c(NC(=O)NC(C)c2c(-n3cccc3)sc(C)c2C)cc1Cl (configuration not stated)	HCMV antiviral inconclusive (no result: HCV inh, Lassa entry inh)
N#Cc1cccnc1N1CCN(C(=O)c2cccc3c2C(=O)c2ccc(Cl)cc2S3(=O)=O)CC1	HCV inh 13µM (no result: MARV entry inh, Lassa entry inh)
COc1ccccc1-c1ccc2c(c1)C(C)(Cc1cc(Cl)ccc1C(F)(F)F)C(=O)N2 (configuration not stated)	HCMV antiviral inconclusive (no result: HCV inh, MARV entry inh, Lassa entry inh)
O=C(N/N=C/c1sc(N2CCOCC2)nc1-c1ccccc1)c1ccccc1O	HCV inh inconclusive, MARV entry inh 7.9µM, Lassa entry inh 1.3µM
COc1cccc(C2C3=C(Nc4[nH]n(-c5ccccc5)c(=O)c42)c2ccccc2C3=O)c1 (configuration not stated)	none (no result: HCMV antiviral, FMDV antiviral)
Nc1cccc(O)c1	none (no result: MARV entry inh, Lassa entry inh)
Cc1sc2ncnc(NCC3CCCO3)c2c1C (configuration not stated)	HCV inh 13µM, FMDV antiviral 28µM
CC(=O)Nc1cccc(NC(=O)Nc2cccc(F)c2)c1	none (no result: MARV entry inh, Lassa entry inh)

Assay outcomes (PubChem)
